Source: PubChem BioAssay (NCI)
Compounds without any hit were thinned out: in the full panel of roughly 83,000, 20% have a hit.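 Single-dose data. Exposure time 48 hours. Values below 10 considered active.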 Unmarked numbers belong to inactive results. Active and inactive are the calls of the source.

Test system: SNB-75 CNS
Experiment: NCI-60 one-dose screen, 48 h (100 = growth as untreated, 0 = no growth, -100 = all killed)
Conditions: 10 µM unless noted

| Structure (SMILES) | growth |
| --- | --- |
| Cn1[nH]cc(/C=N/C(N)=O)c1=O | 106% |
| Nc1ccc2c(c1)/C(=N/O)c1cc([N+](=O)[O-])ccc1-2 | 64.1% |
| CC(=O)n1c2ccccc2c2ccccc21 | 97.6% |
| Fc1ccc(-c2nnc(/C=C/c3cn(-c4ccccc4)nc3-c3ccccc3)o2)cc1 | 88.2% |
| COc1cc(/C=C/C(=O)c2ccc(F)cc2)ccc1OCCCCCOc1cc2c(cc1OC)C(=O)N1CCCC1C=N2 (stereo not given) | -57.5% (active) |
| O=C(Nc1nc(-c2ccccc2)cs1)c1cc(O)c(O)c(O)c1 | 33.1% |
| O=C1/C(=C/c2ccc3cccc(Cl)c3n2)SC(=S)N1CCc1ccc(O)cc1 | 50.7% |
| Nc1ncc(-c2cnn(C3CCNCC3)c2)cc1-c1nc2cc(Cl)ccc2o1 | -97.9% (active) |
| O=C(NCCc1ccccc1)C1CCC(=O)N1Cc1ccc(Br)cc1 (stereo not given) | 100% |
| Cn1c(=O)c2c(nc(Br)n2CCC(=O)Nc2ccc(F)cc2)n(C)c1=O | 89.1% |
| Cc1cc(C(C)(C)C)cc(C)c1CC1=NCCN1 | 97% |
| CCOc1cc(C(C)(C)C)ccc1C1=N[C@H](c2ccc(Cl)cc2)[C@H](c2ccc(Cl)cc2)N1C(=O)N1CCN(CC#Cc2cccc3c2CN([C@@H]2CCC(=O)NC2=O)C3=O)CC1 | 23% |
| NC(=O)c1ncn([C@@H]2O[C@H](CO)[C@@H](O)[C@H]2O)n1 | 92.2% |
| CCCCC1Nc2nc(SC)n(C)c(=O)c2CN(Cc2ccccc2)C1=O (stereo not given) | 86% |
| Cc1c(C)c(N2C(=O)C=CC2=O)c(C)c(C)c1N1C(=O)C=CC1=O | 101% |
